Assay outcomes as filed in PubChem BioAssay.
HGIII-sPLA2 inh = human group III sPLA2 inhibitors, primary screen, biochemical, QFRET, BODIPY PC-A2 liposome substrate. QFRET BODIPY PC-A2 liposome hydrolysis, fluorescence. inhibition, % at 12.2 µM. AID 743126, 2013. 370,000 tested, 0.56% active. Group 3 secretory phospholipase A2 (Homo sapiens), Q9NZ20;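 active = inhibition above mean plus 3 SD of compounds lying within the high and low control bounds, cut at about 19% in these data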
Target sequence (Q9NZ20 whole entry, looked up): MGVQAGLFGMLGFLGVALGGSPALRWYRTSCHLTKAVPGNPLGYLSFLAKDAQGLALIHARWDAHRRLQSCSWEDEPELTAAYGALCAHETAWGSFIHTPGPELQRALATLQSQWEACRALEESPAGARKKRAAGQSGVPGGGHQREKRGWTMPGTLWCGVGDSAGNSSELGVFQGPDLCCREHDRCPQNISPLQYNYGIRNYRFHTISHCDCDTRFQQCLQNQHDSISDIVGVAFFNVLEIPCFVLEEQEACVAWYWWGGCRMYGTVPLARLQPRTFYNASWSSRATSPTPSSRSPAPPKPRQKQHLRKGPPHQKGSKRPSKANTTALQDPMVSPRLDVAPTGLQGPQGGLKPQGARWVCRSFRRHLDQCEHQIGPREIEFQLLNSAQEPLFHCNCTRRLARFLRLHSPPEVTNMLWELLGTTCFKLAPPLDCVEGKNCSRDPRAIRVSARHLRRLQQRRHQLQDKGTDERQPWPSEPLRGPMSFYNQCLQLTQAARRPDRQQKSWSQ
MsrA inh = bovine MsrA enzyme inhibitors, primary screen, biochemical, absorbance, HTS; Methionine sulfoxide reductase A (Bos taurus); purified bovine MsrA, absorbance read-out; inhibition, % at 15.5 µM; 360,000 tested, 0.75% active
rCAG RNA binder = binders of r(CAG) RNA repeats, primary screen, biochemical, fluorescence; inhibition, % at 3 µM; r(CAG) RNA repeat, TO-PRO-1 dye displacement fluorescence; AID 651821, 2012; 370,000 tested, 1.3% active;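 active = inhibition above the plate cutoff, the mean of all test compounds on that plate plus 3 SD, cut at about 35% in these data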;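 also: higher means more dye released from RNA so lower well fluorescence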
bovine MsrA act = bovine MsrA enzyme activators, primary screen, biochemical, absorbance, HTS; Methionine sulfoxide reductase A (Bos taurus); purified bovine MsrA, absorbance read-out; activation, % at 10.6 µM; 360,000 tested, 0.3% active; in the data active = activation above about 7.5%
MsrA conf = bovine MsrA inhibitors, retest, confirmation, biochemical, absorbance, HTS; inhibition, % at 15.5 µM; purified bovine MsrA, absorbance read-out; shares compounds with MsrA inh; 2,300 tested, 41% active;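 also: coupled to thioredoxin reductase with NADPH and selenocystamine and DMSO as substrate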
Large screens that a line does not name were inactive (follow-up assays come after a bar, where shown). A selection: hits, their analogues and other compounds. The true share with any hit is near 2.8%. Rule as the data show it, unless noted: active = inhibition above about 4.5%; inactive = the rest.

COc1cc(/C=N/NC(=O)c2ccc(C)nc2)cc([N+](=O)[O-])c1O	MsrA inh 5.3 | MsrA conf inactive
Cc1c(Cl)cccc1NC(=S)NCc1cccn1C	none
COc1ccc(/C=C2\SC(=O)N(CCn3cnnn3)C2=O)cc1	MsrA inh 6.3 | MsrA conf inactive
COc1cc(/C=N/n2cnnc2-n2nc(C)cc2C)cc([N+](=O)[O-])c1O	MsrA inh 5.2 | MsrA conf inactive
CCOC(=O)CC1c2nc3ccccc3cc2CN1C(=O)OCC (configuration not stated)	none
O=C(COC(=O)c1ccc([N+](=O)[O-])s1)Nc1ccc(Cl)cn1	none
COc1cccc(/C=C2\SC(=O)N(CC(=O)NC3CCS(=O)(=O)C3)C2=O)c1 (configuration not stated)	MsrA inh 4.8 | MsrA conf inactive
COc1ccc2ccccc2c1/C=N/NC(=O)c1ccc(C)nc1	none
Cc1ccccc1NC1=C/C(=N\S(=O)(=O)c2ccc(C(=O)O)cc2)c2ccccc2C1=O	MsrA inh 18.9 | MsrA conf 20.7
CSc1nc(N2CCOCC2)c2c(c1C#N)CCCCC2	MsrA inh 5.5 | MsrA conf inactive
COc1ccc(NC(=O)/C(=C/c2ccc3c(c2)OCO3)NC(C)=O)cc1	MsrA inh 5.0 | MsrA conf inactive
C=CCn1c(NC(=O)c2ccco2)nc2ccccc21	MsrA inh 4.8 | MsrA conf inactive
C=CCn1c(COc2cccc3cccnc23)nnc1SCC(=O)O	none
CC(=O)OCCN(CCOC(C)=O)c1c(C)[nH]c(=O)[nH]c1=O	none
CC(=O)c1ccc(NC(=O)/C(=C\c2cccs2)NC(=O)c2ccco2)cc1	MsrA inh 5.0 | MsrA conf 4.7
Cc1ccc(S(=O)(=O)NCCNc2ccc([N+](=O)[O-])cc2C(F)(F)F)cc1	MsrA inh 29.3 | MsrA conf 21.3
CC1C(=O)NN=C1C(=O)N/N=C\C(Br)=C\c1ccccc1 (configuration not stated)	MsrA inh 5.7 | MsrA conf inactive
c1cc2c(cn1)cnc1cscc12	none
COC(=O)c1[nH]c2c(c1C(=O)OC)CCc1ccccc1-2	MsrA inh 5.6 | MsrA conf inactive
Cc1ccsc1/C=N/NC(=O)c1ccccn1	MsrA inh 5.7 | MsrA conf inactive
CCN(CC)c1ccc(-c2nnc(SCC(=O)N(CCOC)c3c(N)n(CC(C)C)c(=O)[nH]c3=O)o2)cc1	MsrA inh 5.3 | MsrA conf inactive
COc1cccc2cc3c(=O)oc4ccccc4c3nc12	MsrA inh 18.5 | MsrA conf 13.4
COc1cc(/C=N/NC(=O)c2cccnc2)cc(Br)c1O	MsrA inh 4.7 | MsrA conf inactive
O=C(N/N=C/c1ccc(Br)s1)c1ccccn1	MsrA inh 6.0 | MsrA conf 7.0
COc1ccc(/C=C2/SC(=O)N(CCNC(=O)C3CCCN3C(=O)c3cccs3)C2=O)cc1 (configuration not stated)	MsrA inh 5.6 | MsrA conf inactive
COc1ccc(-c2noc(CCC(=O)Nc3cccnc3)n2)cc1OC	none
COc1ccccc1CCNC(=O)c1cnn2c(C(F)F)cc(C)nc12	none
Cn1c(=NC(=O)c2ccco2)sc2ccccc21	MsrA inh 7.5 | MsrA conf 5.6
CC(/C=C/c1ccccc1)=N\NC(N)=S	MsrA inh 6.0 | MsrA conf inactive
CCOc1ccc(NC(=O)C(c2ccccn2)N(C(=O)CCl)c2ccc(OC)cc2)cc1 (configuration not stated)	none
O=C(O)c1ccc(S(=O)(=O)/N=C2\C=C(Nc3ccccc3F)C(=O)c3ccccc32)cc1	MsrA inh 45.6 | MsrA conf 47.2
CCOc1cc(/C=N\NC(=O)c2ccc(C)nc2)cc([N+](=O)[O-])c1O	MsrA inh 8.0 | MsrA conf 6.4
O=C(NC1CC1)c1ccccc1NC(=O)c1ccccc1OC(F)F	none
COc1ccc(NC(=O)/C(=C\c2ccc(OC)c(OC)c2)NC(=O)c2ccco2)cc1	MsrA inh 5.0 | MsrA conf 4.8
O=C(COC(=O)c1cccs1)Nc1cccc(S(=O)(=O)NC2=NCCCCC2)c1	none
COC(=O)c1ccc(C(=O)NC2CCCN(Cc3ccc(Cl)cc3)C2)nc1 (configuration not stated)	none
COc1cccc(/C=N/n2c(COc3ccccc3)n[nH]c2=S)c1OC	none
O=c1c2cc(Cl)ccc2oc2nc3n(c(=O)c12)CCCS3	MsrA inh 8.9 | MsrA conf inactive
COc1ccc(C(=O)NC2CCN(C(=S)Nc3ccc(C)c(C)c3)CC2)cc1	none
CCCCNC(=O)C1(C)CCN1C(=O)Cc1ccc(OC)cc1 (configuration not stated)	none
CCCNC(=O)C1(C)CCN(C(=O)c2ccc3ccccc3c2)C1 (configuration not stated)	none
N#CCCSc1nc(N2CCOCC2)c2c(c1C#N)CCCC2	MsrA inh 18.2 | MsrA conf 15.0
Cc1nnc(SCC(=O)N/N=C/c2cc(Cl)c(O)c(Cl)c2)s1	MsrA inh 5.1 | MsrA conf 4.7
Cc1cc(C)cc(C(O)c2ncc(-c3ccccc3)[nH]2)c1 (configuration not stated)	none
O=C(c1ccc2c(c1)OCCO2)N(c1ccccn1)C1CCCCC1	none
NC(=O)COC(=O)c1ccc2c(c1)S(=O)(=O)N=C1CCCCCN12	none
O=C(NCc1ccccc1)/C(=C\c1ccc(O)cc1)NC(=O)c1ccco1	MsrA inh 4.8 | MsrA conf inactive
O=C(Nc1ccc(Cl)cc1)Nc1ccon1	none
CCCSc1nc(N2CCOCC2)c2c(c1C#N)CCCC2	MsrA inh 12.7 | MsrA conf 11.0
Cc1ncc([N+](=O)[O-])n1Cc1ccccc1	none
COc1ccc(/C=C2\SC(=O)N(CCNC(=O)C3CSC4(C)CCC(=O)N34)C2=O)cc1 (configuration not stated)	MsrA inh 6.4 | MsrA conf inactive
O=C(O)c1ccc(-c2nc3ccccc3s2)o1	MsrA inh 5.2 | MsrA conf inactive
Cc1ccc(C)c(NC(=O)c2cc(S(=O)(=O)N3CCCCC3)c[nH]2)c1	none
Cc1ccsc1/C=C1\SC(N)=NC1=O	MsrA inh 5.0 | MsrA conf inactive
Cc1ccc(-c2nc3ccccc3s2)cc1NC(=S)NC(=O)/C=C/c1ccco1	none
Cc1cccc(CCNC(=O)c2cccc3c2C(=O)N(C2CCCCC2)C3)c1	none
COC(=O)c1cc2c(c3c4ccccc4n(S(=O)(=O)c4ccccc4)c13)C(=O)N(Cc1ccco1)C2	none (no result: bovine MsrA act)
S=C(NC1CCCCC1)N1CCC(C2C=NC=N2)CC1 (configuration not stated)	none
CCOC(=O)C(/C=C(\C#N)C(=O)OCC)=C(/N)N1CCN(c2ccc(OC)cc2)CC1	MsrA inh 5.9 | MsrA conf 8.2
